# D3 ag: activates the human D3 dopamine receptor; AID 652048; D3R DiscoveRx beta-arrestin cells, luminescence, 90 min; max activation, %; P35462; 410,000 tested, 0.58% active; in the data active = max activation above about 30%; also: 0% is about no effect
# Target sequence (P35462 whole entry, looked up): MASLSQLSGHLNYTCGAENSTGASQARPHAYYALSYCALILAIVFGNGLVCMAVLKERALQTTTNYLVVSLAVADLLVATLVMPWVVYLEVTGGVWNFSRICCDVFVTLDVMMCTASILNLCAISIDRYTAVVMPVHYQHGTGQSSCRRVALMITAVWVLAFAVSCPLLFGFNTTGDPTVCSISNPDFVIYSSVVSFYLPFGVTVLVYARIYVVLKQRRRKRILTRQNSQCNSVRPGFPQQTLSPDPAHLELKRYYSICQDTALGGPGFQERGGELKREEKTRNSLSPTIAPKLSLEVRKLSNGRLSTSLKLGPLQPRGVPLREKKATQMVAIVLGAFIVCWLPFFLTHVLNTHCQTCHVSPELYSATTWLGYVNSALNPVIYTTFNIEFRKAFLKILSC
#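 Cells at 1500/well, incubated overnight, then treated with pinned compounds (dopamine as control) for 90 min at 37 degrees C. DiscoveRx reagent added for 30 - 60 minutes at room temperature; luminescence read.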
# KB-V1 cytotox: KB-V1 MDR subline cytotoxicity. 400,000 tested, 3.4% active. AID 1347076. Potency, µM (series often up to 46.1 µM), most hits filed as cytotoxic. KB-V1 MDR cells viability, CellTiter-Glo, 72 h; also: potency is read from the fitted curve at half-maximal effect; % is scaled to controls: 0 for no effect and ±100 for the full control effect; nearly all actives have a fitted effect of over 60% in size
#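 Readout: CellTiter-Glo luminescence, 10 min after addition. Cells: KB-V1 MDR subline, 72 h at 37 degrees C with compound. Analysis: corrected, normalized data fitted to concentration-effect curves.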
# D3 antag: blocks the human D3 dopamine receptor; D3R cells, DiscoveRx beta-arrestin luminescence, antagonist mode; stronger effect = lower value; P35462; 360,000 tested, 2.5% active; max response, negative = inhibition, %; AID 652054; in the data active = max response below about -50%; inconclusive = no clear call, values can overlap the other calls; also: % is scaled to controls: 0 for no effect and ±100 for the full control effect
#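 Cells plated overnight at 1500 cells/well, then exposed to library compounds with dopamine controls for 90 minutes at 37 degrees C. DiscoveRx reagent added for 30–60 minutes at room temperature; luminescence read, quantitative HTS format.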
# SW480 rerep: induces DNA re-replication in SW480 colon adenocarcinoma cells; AID 624297; Potency, µM (titrated, usually from 46.1 µM), for the others: top-dose re-replication activation, most hits filed as activators; 340,000 tested, 1.8% active; SW480 DNA re-replication, Hoechst DNA content imaging, 48 h; also: potency is read from the fitted curve at half-maximal effect; % of control where 0% means no effect; nearly all actives have a fitted effect of over 55% in size
#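 Compounds, transferred as 23 nL by pin tool, were incubated with cells for 48 hr; DNA content per nucleus was then quantified by Hoechst staining and fluorescence plate imaging.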
# KB-3-1 cytotox: KB-3-1 parental cell cytotoxicity; KB-3-1 viability, CellTiter-Glo ATP luminescence, 72 h; Potency, µM (series often up to 46.1 µM), usual class: cytotoxic; 400,000 tested, 1.4% active; AID 1347075; also: potency is read from the fitted curve at half-maximal effect; % is scaled to controls: 0 for no effect and ±100 for the full control effect; nearly all actives have a fitted effect of over 60% in size
#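 Screening of KB-3-1 cells (DMEM, 10% FBS, phenol-red free) ran from lowest to highest compound concentration; after 72 h at 37 °C viability was read luminescently and curves fitted.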
# MCF10A rerep: inducers of DNA re-replication in MCF 10A breast cells; MCF 10A DNA re-replication, Hoechst nuclear intensity, 48 h; Potency, µM (highest dose often 46.1 µM), for inactives: top-dose activity, positive = re-replication, hits mostly activators; 350,000 tested, 2.9% active; AID 624296; also: potency is read from the fitted curve at half-maximal effect; % of control where 0% means no effect; nearly all actives have a fitted effect of over 50% in size
# * hit, by the source's call; i = inactive; ? = inconclusive; / = no result shown; [ ] = remark or other dose. Shown are actives, neighbours in structure and some others; about 8.9% of the full set was active somewhere. Unless noted, calls follow the shape of the dose curve; as a rule, active = well fitted curve in the direction sought with a large enough effect; inconclusive = small, poorly fitted or top-dose-only effect, or another doubt; inactive = no such curve, though single readings can be large; an effect the other way counts as inactive or inconclusive.
SMILES,D3 ag,KB-V1 cytotox,D3 antag,SW480 rerep,KB-3-1 cytotox,MCF10A rerep
COc1ccccc1CO/N=C/NC(=O)c1c(OC)ccnc1Oc1ccc(F)cc1,16,?,13,?,i,?
CCN(CCO)Cc1cn[nH]c1-c1ccc(C)c(C)c1,3,i,-66*,1%,i,1%
N/C(=N\N=Cc1ccc2c(c1)OCO2)NN=Cc1ccc2c(c1)OCO2,-8,?,8,?,?,23µM*
Cc1cccn2cc(CSc3ccccc3N)nc12,1,13µM*,3,2%,i,3%
CN(c1ccccc1)c1ccc(/C=C(\C#N)c2nnc3n2CCCCC3)cc1[N+](=O)[O-],-7,10µM*,-9,-5%,?,?
CCN1CCN(Cc2c(O)ccc3cc(-c4ccc(OC)cc4)c(=O)oc23)CC1,-1,i,/,/,i,/
CCOc1ccc(-c2nonc2NC(=O)c2oc3cc(C)c(C)cc3c2C)cc1OCC,4,i,/,/,i,/
COc1ccc(CC(=O)NCCc2csc(-c3cccc(C)c3)n2)cc1,8,/,/,/,/,/
CCN1CCN(C(c2ccccc2)c2nnnn2Cc2ccc(OC)cc2)CC1 (stereo unspecified),-9,i,-14,2%,i,1%
CN(C)CC#CCC(O)(c1ccccc1)C1CCCCC1 (stereo unspecified),-13,i,-55*,18%,i,-3%
Ic1ccc(/C=C2\C=Cc3ccccc32)cc1,/,i,/,/,i,/
Cc1ccc2oc(C(=O)Nc3sc4c(c3C(=O)NCc3cccnc3)CCCC4)cc(=O)c2c1,-12,i,/,/,i,/
Cc1c(Cl)cccc1NC(=O)C(=O)NCCc1csc(-c2ccc(C(F)(F)F)cc2)n1,3,/,/,/,/,/
COC(=O)c1cc(NC(=O)CCc2c(C)nc3c(c(C)nn3C(C)(C)C)c2C)cc(C(=O)OC)c1,2,i,/,/,i,/
O=C(c1csc2c1CCCC2)N1CCN(c2cccc(C(F)(F)F)c2)CC1,3,21µM*,-12,6%,i,?
CCOC(=O)c1cc2c(C)n(-c3ccc(OCC)cc3)c(C)c2ccc1=O,2,2.6µM*,16,3%,?,25%
COC(=O)c1c(NC(NC(=O)c2ccccc2)(C(F)(F)F)C(F)(F)F)sc2c1CCN(C)C2,2,i,?,0.52µM*,i,?
O=C(NCC(c1cccs1)N1CCOCC1)C1CCN(S(=O)(=O)c2cc(Cl)ccc2Cl)CC1 (stereo unspecified),2,9.2µM*,1,-2%,i,8%
COC(=O)c1c(NC(=O)c2cccc(S(=O)(=O)N3CCN(C)CC3)c2)sc(C)c1C,-9,i,-2,?,i,21µM*
COc1ccc(NC(=O)c2ccccc2OCC(=O)Nc2ccc(Br)cc2)cc1,/,i,/,/,i,/
CCSC1=N/C(=C\c2ccc(C(=O)O)cc2)C(=O)S1,8,i,-18,0%,i,-3%
CCn1cc(C(=O)N[C@@H](CC(C)C)C(=O)NCCCn2ccnc2)c(=O)c2cc3c(cc21)OCO3,-1,i,-9,13µM*,i,1%
CCOc1ccccc1NC(=O)C1CCCN(c2ncnc3onc(-c4ccc(F)cc4)c23)C1 (stereo unspecified),2,i,/,/,i,/
COc1ccc2c(c1OC)C(=O)N1c3cccc(Cl)c3C(=O)OC21 (stereo unspecified),-7,i,-22,0.65µM*,i,1.3µM*
CCCCNC(=O)C1CCC(Cn2c(=O)c3sccc3n(CC(=O)N3CCCC3)c2=O)CC1 (stereo unspecified),2,i,/,/,i,/
SMILES,D3 ag,KB-V1 cytotox,D3 antag,SW480 rerep,KB-3-1 cytotox,MCF10A rerep
O=C(Nc1ccc2oc(-c3ccccc3)nc2c1)c1ccco1,27,23µM*,5,-2%,i,16%
Cc1cccc(C(C)C)c1-n1nnnc1-c1ccccc1,-7,i,-8,2%,i,18%
CN(C)c1cc[n+](CC(=O)Nc2ccc(Cl)cc2)cc1,-17,i,-20,-4%,3.7µM*,3%
Cc1ccc(CNC(=O)CCCc2nnc3n(C)c(=O)c4sccc4n23)cc1,0,i,/,/,i,/
O=C(O)[C@@H](O)[C@H](O)[C@H](O)[C@@H](O)C(=O)O (tested in a mixture with another compound),-1,/,/,/,/,/
O=C(N/N=C/c1ccncc1)c1sc2ccccc2c1Cl,-2,i,-4,-3%,i,0%
OCCC1CN(Cc2ccc(F)cc2)CCN1CCCc1ccccc1 (stereo unspecified),-18,i,-58*,?,i,-6%
CCOC(=O)c1[nH]c2ccccc2c1NC(=O)C1CCCC1,-4,i,1,4%,i,1%
Cc1ccc(Nc2nc(N)nc(CSC(=S)N3CCOCC3)n2)c(C)c1,-4,8.2µM*,-4,-48%,i,10%
COc1ccccc1CNC(=O)CSC1=Nc2ccccc2N=C(c2ccc(F)cc2)C1,-4,i,/,/,i,/
Oc1c(C(c2ccc(Cl)cc2Cl)N2CCCC2)sc2nc(-c3ccco3)nn12 (stereo unspecified),6,i,/,/,i,/
Cc1ccc[n+](C(C(=S)NCc2ccco2)=C([O-])c2ccccc2Cl)c1,0,21µM*,14,2%,i,12%
Cc1ccc2nc(-c3ccc(NC(=S)NC4CC(C)(C)NC(C)(C)C4)cc3)sc2c1,-4,i,-16,?,?,29µM*
Cc1ccc(Cl)cc1NC(=O)CC1Sc2ccccc2NC1=O (stereo unspecified),-7,i,/,/,i,/
CCN1C(=NCCc2ccc([N+](=O)[O-])cc2)N[C@@H](c2ccccc2)[C@H](C(=O)OC)[C@H]1C,-11,i,?,-2%,i,0%
CCOC(=O)CSc1nc2ccccc2c(=O)n1-c1cccc(C)c1,-8,i,/,/,?,/
c1ccc(-c2cccc(-c3ccccn3)n2)nc1,11,1.8µM*,33,?,?,?

# Screens (PubChem)
